Bioassay records from PubChem BioAssay.
VACV mCherry inh: vaccinia inhibition (mCherry reporter); Vaccinia virus mCherry reporter infection, fluorescence; Potency, µM (top dose mostly 36.5 µM), for inactives: at the top dose activity change, negative = inhibition, usual class: inhibitors; 310,000 compounds, 0.63% hits; AID 720579; calls by dose curve; tested in A549 cells; further: potency means the concentration at half of the fitted maximal effect; nearly all actives have a fitted effect of over 35% in size
HCV inhibitor: blocks hepatitis C virus. Huh7.5.1 HCVcc-Cre infection, luciferase reporter, 44 h. Potency, µM (top dose mostly 41.8 µM), for the others: at the top dose activity change, negative = inhibition, hits mostly inhibitors. 340,000 compounds, 3.4% hits. AID 651820; active means well fitted inhibition curve with a large enough effect; inconclusive means small, poorly fitted or top-dose-only effect, or another doubt; inactive means no such curve, though single readings can be large or run the other way; further: potency means the concentration at half of the fitted maximal effect
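A cell-based infection assay in which seeded cells (1,000 per well) receive test compound after 4 h, are inoculated with HCVcc-Cre at approximately 0.5 moi, and are incubated 44 h before luminescence detection.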
FMDV inh: foot and mouth disease virus antiviral activity; Potency, µM (titrated, usually from 57.9 µM), without a hit: at the top dose activity change, negative = inhibition, hits mostly inhibitors; FMDV antiviral cell-based qHTS; 410,000 compounds, 1.2% hits; calls by dose curve; tested in HEK293T cells; further: read-out not given here; potency means the concentration at half of the fitted maximal effect; nearly all actives have a fitted effect of over 45% in size
VACV Venus inh: inhibitors of vaccinia virus (Venus reporter); Vaccinia virus Venus reporter expression, fluorescence; 330,000 compounds, 0.46% hits; Potency, µM (highest dose often 36.5 µM), for the others: top-dose activity change, negative = inhibition, actives largely listed as inhibitors; calls by dose curve; tested in A549 cells; further: potency means the concentration at half of the fitted maximal effect; nearly all actives have a fitted effect of over 30% in size
HCMV antiviral: human cytomegalovirus inhibition; 410,000 compounds, 4.5% hits; activity change, negative = inhibition, % at 57.5 µM; HFF cells, HCMV-luciferase reporter, 72 h; active compounds read low; in the data active means activity change below about -60%; inconclusive means no clear call, values can overlap the other calls; inactive means above about -39%
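Luciferase read-out from HCMV-luciferase-infected HFFs (MOI 1 PFU/cell) 72 h post infection at 37C; compounds added after 16 h cell attachment; activity normalized between buffer-only basal and Salinomycin (10uM) inhibitor controls.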
The depositor's hits bear a star; i = inactive; ? = inconclusive; / = no result shown; [ ] = remark or other dose. The list is not random: actives were taken first. Their share in the collection is about 7.3%. On the % scale 0 is the no-effect control and ±100 the full control effect.

SMILES	VACV mCherry inh	HCV inhibitor	FMDV inh	VACV Venus inh	HCMV antiviral
O=c1ccn(Cc2ccccc2)cc1	2%	34%	-20%	-8%	-2
Cc1ccccc1S(=O)(=O)N(C)C[C@@H]1OCc2cn(nn2)CCCC(=O)N([C@@H](C)CO)C[C@H]1C	/	/	/	/	5
Cc1ccc(-c2ccc(CCC(=O)O)n2-c2cccc(O)c2)cc1	-8%	14%	47%	2%	36
COc1cc2c(cc1OC)CN(c1ccc3ccccc3n1)CC2	?	13µM*	-23%	?	-5
O=C(NCCOc1ccccc1)c1cccc2c1C(=O)c1ccc(Cl)cc1S2(=O)=O	i	10µM*	9%	-12%	-10
CCc1nn2c(=O)cc(COC(=O)c3ccccc3NC(=O)COc3ccccc3C)nc2s1	-13%	/	22%	-9%	8
CCOc1ccc(NC(=O)c2ccco2)cc1	-5%	9%	-22%	-14%	16
COc1ccc(Cc2c3cc(OC)c(OC)cc3cc[n+]2C)cc1OC	i	-9%	-10%	-7%	/
Cc1ccc2cccc(OCCOCCOc3ccccc3Br)c2n1	-16%	?	-16%	-3%	?
Cc1cc(C)c(-c2c(N)cc(Br)cc2Br)c(N)c1	13µM*	?	?	-12%	-27
O=C1/C(=C\c2ccccc2)CCc2c1[nH]c1ccccc21	/	?	4%	/	-7
O=C(COc1ccc(Cl)cc1)Nc1cccc(S(=O)(=O)NCc2ccco2)c1	/	32µM*	53%	/	-12
O=C(O)Cc1ccc(NC(=O)c2ccc(NC(=O)c3ccco3)cc2)cc1	/	-5%	-4%	/	-8
CCOc1ccccc1NC(=O)CSC1=Nc2ccccc2C2=NC(CC(=O)NC3CCCCC3)C(=O)N12 (configuration not stated)	-4%	/	-15%	-3%	-33
COc1ccccc1OCCn1c(CCNC(=O)C2CCCCC2)nc2ccccc21	11%	/	/	-9%	/
Cn1nccc1C(=O)Nc1ccn(C23CC4CC(CC(C4)C2)C3)n1	-26%	?	?	-20%	-81*
Cc1ccccc1Nc1cc(C(=O)NC2CCC(C)CC2)c2ccccc2n1 (configuration not stated)	-14%	/	43%	-22%	-78*
CCCCCc1ccc(CC(=O)Nn2c(C)nc3ccccc3c2=O)cc1	-30%	?	/	-25%	-69*
O=C(NCc1ccccc1CN1CCCC1)c1cc2cc(Cl)ccc2o1	/	10µM*	-28%	/	0
Cc1ccc2nc(N(CCCN(C)C)C(=O)c3sc4ccccc4c3Cl)sc2c1	-27%	?	18µM*	-20%	-78*
COc1cccc(CCNC(=O)c2cnc3sc(N4CCOCC4)nn3c2=O)c1	-22%	/	-19%	-8%	14
O=C(NCC1Cc2cccc(-c3cnccn3)c2O1)C1COc2ccccc2O1 (configuration not stated)	i	/	0%	-12%	/
CC(=Nc1ccc(Cl)cc1N)c1c(O)cc(C)oc1=O	/	/	/	/	112
COC(=O)c1ccc(-c2nc3cc(Cl)c(N)cc3s2)cc1	-27%	0%	10µM*	-11%	76
CCc1c(-c2ccc(Cl)cc2)ncn1Cc1cccc(-c2ccccc2)c1	?	/	?	?	-35
SMILES	VACV mCherry inh	HCV inhibitor	FMDV inh	VACV Venus inh	HCMV antiviral
Cc1ccc(Nc2ncc(C(=O)N3CCN(c4ccc(F)cc4)CC3)c3ccccc23)cc1Cl	-23%	/	-23%	-19%	-1
N#Cc1cnc(SCC(=O)c2ccccc2)nc1N	/	8%	13%	/	?
CCc1nnc(NC(=O)COc2ccc(N(C)S(=O)(=O)c3ccc(C)cc3)cc2)s1	/	-23%	-13%	/	-102*
O=C(NCc1cccs1)C1CCN(c2ccc(S(=O)(=O)N3CCOCC3)cc2Cl)CC1	i	11%	-12%	-29%	-86*
Cn1cc([N+](=O)[O-])c(C(=O)Nc2ccn(C34CC5CC(CC(C5)C3)C4)n2)n1	-5%	2%	-17%	-2%	-95*
CCc1cc(=O)oc2c3c(cc(OCC(=O)NCc4ccco4)c12)OC(C)(C)CC3	-7%	1.3µM*	?	2%	/
COc1ccc(C2=Nn3c(nnc3-c3ccccc3F)SC2)cc1OC1CCOC1 (configuration not stated)	/	/	-14%	/	127
Cc1ccc(OCCN2CCN(C(=O)CCC(=O)Nc3nnc(C)s3)CC2)cc1	-15%	9%	?	-5%	-101*
C/C(N)=C(/C#N)C(=O)CSc1nnc(COc2ccccc2Cl)o1	7.9µM*	-3%	29%	?	2
COc1ccc(N2CCN(S(=O)(=O)CCNC(=O)Cc3ccc(Cl)cc3)CC2)cc1	-11%	/	2%	-1%	49
COc1ccc(OCC(=O)N(Cc2cccc(OC)c2)C2CCS(=O)(=O)C2)cc1 (configuration not stated)	-4%	/	-2%	-16%	-6
C=CCN1C(=O)/C(=C/c2ccc(Br)s2)C(=O)NC1=S	/	11%	32µM*	/	32
Cc1noc(C)c1COC(=O)c1cc2c3ccccc3n(C)c2s1	i	11µM*	-18%	-7%	17
O=C(C1CCCCC1)N(Cc1cccnc1)c1nc2ccc(Cl)cc2s1	i	/	18%	-15%	-19
CC(C)c1ccc(/C=N/Nc2ccc(C(=O)O)cc2)cc1	/	9%	45µM*	/	-63*
C[C@]12CC[C@@H]3c4ccc(O)cc4[C@@H](O)C[C@H]3[C@@H]1CC[C@@H]2O	/	-5%[8.37 µM]	/	/	/
Cc1ccc(-c2c(C(=O)NNC(=S)NCC3CCCO3)csc2C)cc1 (configuration not stated)	/	12%	12%	/	?
COc1ccc(S[C@]2(C(=O)N3CCOCC3)CC(=O)N(c3ccc4ccccc4c3)[C@@H]2c2ccc(OC)cc2)cc1	/	/	/	/	-10
CSc1ccc(CCNC(=O)c2ccc3c(c2)nc2n3CCC(C)C2)cc1 (configuration not stated)	-11%	/	?	-1%	-29
